# In the library only some 5% were active in any assay of this set; here they are far more common.
# SENP8 block-1: human SENP8 protease inhibitors, primary screen, biochemical, fluorescence, Nedd8 protein substrate, uHTS; Sentrin-specific protease 8 (Homo sapiens), Q96LD8; recombinant SENP8; inhibition, % at 20 µM; hit rate 0.64% among 360,000; AID 602440, 2012; in the data active means inhibition mostly above about 40%, no sharp cut-off; inactive means mostly below about 27%
# EBI2 antag: EBI2 receptor antagonists, beta-arrestin recruitment, primary screen, cell-based, luminescence, 7a,25-OHC stimulation, uHTS. G-protein coupled receptor 183 (Homo sapiens), P32249. 7a,25-OHC stimulated. inhibition, % at 5 µM. hit rate 0.81% among 360,000. AID 651636, 2012; in the data active means inhibition above about 38%;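 further: enzyme fragment complementation signal reports receptor beta-arrestin coupling in cells; 0% = agonist plus DMSO wells and 100% = wells without agonist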
# SENP7 block: SENP7 protease inhibitors, primary screen, biochemical, luminescence, uHTS; AID 434973, 2010; Sentrin-specific protease 7 (Homo sapiens), Q9BQF6; hit rate 1.5% among 330,000; inhibition, % at 5 µM; recombinant SENP7, Z-RLRGG-aminoluciferin luminescence, 40 min;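 active means inhibition above about 50% at the single test dose, limit read from the data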;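 further: plate controls were DMSO with enzyme for no effect and no enzyme buffer wells for full effect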
# SENP6 inh: SENP6 protease inhibitors, primary screen, biochemical, luminescence, uHTS | Sentrin-specific protease 6 (Homo sapiens), Q9GZR1 | Recombinant SENP6 catalytic domain, aminoluciferin luminescence | inhibition, % at 10 µM | hit rate 1.8% among 330,000 | AID 2599, 2010;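 active means inhibition above about 50% at the single tested dose, limit read from the data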;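 further: plate controls were DMSO wells with enzyme for no effect and DMSO wells lacking enzyme for full effect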
# AHR act: AHR activators, primary screen, cell-based, luminescence, luciferase reporter, human | AHR-responsive luciferase reporter cells | hit rate 2.5% among 320,000 | activation, % at 5 µM | Aryl hydrocarbon receptor (Homo sapiens), P35869; in the data active means activation above about 47%;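 further: 0% = vehicle wells and 100% = reference agonist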
# Target sequence (P35869 whole entry, looked up): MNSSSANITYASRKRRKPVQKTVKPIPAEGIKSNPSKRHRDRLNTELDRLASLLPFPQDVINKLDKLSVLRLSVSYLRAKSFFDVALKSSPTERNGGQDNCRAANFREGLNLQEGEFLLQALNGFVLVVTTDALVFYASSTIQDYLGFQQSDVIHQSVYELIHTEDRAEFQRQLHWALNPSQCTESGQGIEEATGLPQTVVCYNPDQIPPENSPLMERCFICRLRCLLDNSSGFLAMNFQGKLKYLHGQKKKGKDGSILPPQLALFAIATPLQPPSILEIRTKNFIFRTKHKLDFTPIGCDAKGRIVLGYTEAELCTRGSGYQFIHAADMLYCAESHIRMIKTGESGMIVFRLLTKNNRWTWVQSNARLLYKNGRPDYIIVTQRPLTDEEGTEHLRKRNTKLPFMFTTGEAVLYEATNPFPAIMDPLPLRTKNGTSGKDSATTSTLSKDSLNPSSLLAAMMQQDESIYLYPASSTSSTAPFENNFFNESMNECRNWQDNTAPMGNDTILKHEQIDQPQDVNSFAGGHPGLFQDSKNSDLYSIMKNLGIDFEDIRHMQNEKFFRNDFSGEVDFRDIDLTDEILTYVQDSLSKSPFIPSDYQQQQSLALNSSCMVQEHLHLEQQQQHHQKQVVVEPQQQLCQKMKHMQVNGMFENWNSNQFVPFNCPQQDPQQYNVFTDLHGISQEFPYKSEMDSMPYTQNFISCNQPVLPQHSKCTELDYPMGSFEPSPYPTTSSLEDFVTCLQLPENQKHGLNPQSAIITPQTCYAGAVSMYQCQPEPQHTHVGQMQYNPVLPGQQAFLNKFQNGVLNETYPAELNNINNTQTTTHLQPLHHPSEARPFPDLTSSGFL
# SENP8 block-2: SENP8 protease inhibitors, primary screen, biochemical, luminescence. Sentrin-specific protease 8 (Homo sapiens), Q96LD8. purified SENP8, Z-RLRGG-aminoluciferin cleavage. inhibition, % at 10 µM. hit rate 1.2% among 330,000. AID 2540, 2010; in the data active means inhibition above about 50%
# AHR act cf: AHR activators, confirmation, cell-based, luminescence, luciferase reporter, human; shares compounds with AHR act; human cells, AHR-responsive luciferase reporter; activation, % at 9 µM; hit rate 87% among 2,300; in the data active means activation above about 49%;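 further: HepG2 hepatoma cells carrying a DRE-driven firefly luciferase reporter; 0% = vehicle wells and 100% = reference agonist wells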
# PXR counter: human PXR activators, counter-screen for AHR activator project, cell-based, luciferase luminescence; shares compounds with AHR act; cell-based PXR reporter; activation, % at 11.6 µM; hit rate 88% among 2,300; in the data active means activation above about 11%;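 further: human hepatoma DPX-2 cells expressing full-length human PXR; 0% = DMSO and 100% = reference agonist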
# Starred values were filed as active, the others as inactive; · = no result shown.
SMILES,SENP8 block-1,EBI2 antag,SENP7 block,SENP6 inh,AHR act,SENP8 block-2,AHR act cf,PXR counter
CCOc1cc(N2CCOCC2)c(OCC)cc1NC(=O)C(C)C,14,0,2,8,0,-7,·,·
Fc1ccc(F)c(C2=NNC(=Nc3ccccc3F)SC2)c1,-85,21,12,35,79*,4,70*,56*
O=C(COC(=O)c1ccccn1)Nc1ncc(C(F)(F)F)cc1Cl,14,-4,1,-14,6,23,·,·
Cc1nc(-c2coc3cc(C)c(N=O)c(O)c3/c2=N\N)cs1,14,1,2,13,-3,3,·,·
Nc1c(C(=O)c2ccc(F)cc2)oc2ccccc12,-1,0,-9,-11,92*,-11,156*,16*
COc1cc(OC)cc(C(=O)NC2=NCCS2)c1,17,-5,10,-16,95*,-3,101*,20*
Cc1cc(NS(=O)(=O)c2ccc(NC(=O)C(c3ccccc3)c3ccccc3)cc2)no1,16,-1,2,3,0,-6,·,·
CC(=O)c1c(C)[nH]c(C(=O)Nc2nccs2)c1C,-23,-6,10,-5,133*,3,74*,36*
Cc1[nH]n(-c2ccccc2)c(=O)c1N=Nc1cccc([N+](=O)[O-])c1,30,4,5,5,4,-13,·,·
COc1ccc(Cl)cc1Nc1nc(-c2sc(NC(=O)C(C)(C)C)nc2C)cs1,-127,7,-4,-13,16,2,·,·
Cc1nc(NC(=O)c2ccco2)sc1C(=O)Nc1ccc(Br)cc1,-137,9,5,28,108*,18,145*,79*
Cc1ccc(OCC(=O)Nc2ccc(N3CCOCC3)cc2)cc1,22,11,2,-5,0,-2,·,·
COCCN(CCOC)C(=O)COC(=O)c1cc([N+](=O)[O-])ccc1Cl,30,0,10,24,1,8,·,·
COc1ccccc1Cc1nc(-c2ccc(Br)o2)no1,-4,9,5,-1,119*,-3,113*,43*
Cc1ccc(CN2CCC(n3nccc3NC(=O)CCOc3ccccc3)CC2)cc1C,14,-7,-8,3,0,-3,·,·
CCOC(=O)c1c(NCc2ccc3c(c2)OCO3)c2ccccc2[nH]c1=O,-1,1,5,-2,109*,-6,74*,156*
C=CCn1cc(/C=N/NC(=O)COc2cccc3cccnc23)c2ccccc21,2,10,4,-18,82*,-12,36,38*
CC(C)(C)OC(=O)CNC(=O)c1nc[nH]c1C(=O)N1CCc2ccccc2C1,9,-11,-1,-17,5,-8,·,·
N#Cc1ccccc1NC(=O)c1ccccc1OCC(=O)NCc1ccco1,11,-5,-8,-4,117*,1,109*,47*
CCN(CC)c1ccc(NC(=O)c2cccnc2)cc1,23,-2,-5,-8,0,-11,·,·
COCCNc1nc(NCCOC)c2sc(-c3ccccc3)cc2n1,-358,12,·,·,·,·,·,·
Cc1ocnc1C(=O)Nc1ccc(Cl)cc1,-24,-2,26,43,104*,6,66*,25*
Cc1cc(C)n(CC(=O)c2ccccc2)c(=O)c1C#N,2,-8,2,3,100*,10,105*,22*
CCOc1ccccc1NC(=S)Nc1ncccc1C,-2,-32,-6,15,122*,2,81*,52*
CCN(CC)C(=O)Cn1ccc(NC(C)=O)nc1=O,9,-4,6,8,2,5,·,·
SMILES,SENP8 block-1,EBI2 antag,SENP7 block,SENP6 inh,AHR act,SENP8 block-2,AHR act cf,PXR counter
CCOC(=O)N/N=C/c1c(C)c(C(=O)c2ccc(F)cc2)n2ccccc12,13,1,4,2,84*,4,104*,74*
CN(Cc1c(C(=O)N/N=C/c2cccs2)nnn1-c1nonc1N)c1ccccc1,6,-9,-4,9,1,-2,·,·
O=C(Nc1ccc(-c2nc3cccnc3s2)cc1)c1ccc(Cl)nc1,-422,10,5,-7,86*,-4,5,11*
Cc1nc(-c2cccs2)sc1C(=O)NN,-120,-9,5,-4,14,4,·,·
CC1CCC2C(=O)N(c3ccc(NC4CCCCC4)c([N+](=O)[O-])c3)C(=O)C2C1 (stereo unspecified),24,8,2,-7,0,1,·,·
Cc1nc(N2CCOCC2)c2oc3ccccc3c2n1,-36,16,5,8,100*,-1,92*,24*
O=C(CNC(=O)c1ccccc1F)N/N=C/c1cn[nH]c1-c1ccccc1,5,-1,0,-1,140*,3,92*,19*
Nc1cc(-c2ccc(Br)cc2)[nH]n1,26,-13,6,-25,84*,-10,132*,11*
COc1ccc(C2CC(c3cccs3)=NN2c2nc(-c3ccccc3)cs2)cc1OC (stereo unspecified),-232,1,-5,-28,13,-11,·,·
Cc1cc(Nc2ccc(Br)c(C)c2)n2nc(C)nc2n1,8,3,-9,-7,85*,-6,46,12*
Cc1cc2n(n1)SC(Nc1ccc(F)c(Cl)c1)N2 (stereo unspecified),6,-1,0,0,89*,0,106*,52*
Cc1ccc(OCc2nc(C#N)c(NCc3ccc4c(c3)OCO4)o2)cc1,17,29,11,-14,7,-6,·,·
CCCCN(C)C(=O)Cn1c(=O)oc2cc(S(=O)(=O)N3CC(C)CC(C)C3)ccc21 (stereo unspecified),35,-4,2,-5,0,-5,·,·
COc1cccc(C(=O)Nc2c(C(N)=O)oc3ccccc23)c1,-8,1,0,6,94*,8,133*,21*
COc1ccc(Cl)cc1NC(=O)CCc1ccccc1,9,0,-4,-17,-1,-6,·,·
Cc1cccc(NC(=S)N/N=C/c2cccc([N+](=O)[O-])c2)c1,30,6,-10,-8,134*,-7,145*,41*
